# In PubChem BioAssay (NCATS):
# Results filed as inconclusive are left out. Entries that show only a call come without a potency. Values without a mark were called inactive. Calls of active or inactive are those of the source. Calls follow the shape of the dose curve; as a rule, active = well fitted cell-killing curve with a large enough effect; inconclusive = small, poorly fitted or top-dose-only effect, or effect the other way; inactive = no such curve, though single readings can be large or run the other way.
# Columns and labels:
# [1] = Viability qHTS for spleen associated tyrosine kinase inhibitor (SYKi) naive MV4-11 cells (AID 1963823); also: nearly all actives have a fitted effect of over 40% in size
# Procedure, shortened: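 In this viability screen, compounds acted on SYK inhibitor naive MV4-11 cells for three days (72 hr, 37 C). Remaining viable cells were measured by CellTiter-Glo luminescence following a 10 min room-temperature development.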
# [2] = Viability qHTS for spleen associated tyrosine kinase inhibitor (SYKi) drug resistant MV4-11 cells (AID 1963824); also: nearly all actives have a fitted effect of over 35% in size
# Procedure, shortened: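 CellTiter-Glo luminescence, read 10 min after reagent addition, reports viability after a 72 hr compound exposure. Cells are an MV4-11 line made resistant to SYK inhibition, seeded at 500 per well onto compound-containing plates.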
# Potency is read from the fitted curve at half-maximal effect.
Structure (SMILES),Potency [1],Potency [2],viability (% of control) [1],"viability, % of control [2]"
CC(/C=C/[C@]1(O)[C@@]2(C)CO[C@@]1(C)C[C@@H](O)C2)=C\C(=O)O[C@@H]1O[C@H](CO)[C@@H](O)[C@H](O)[C@H]1O,inactive,inactive,,
C[C@@H]1C(=O)O[C@H](C)[C@H]1C[C@@H](O)[C@](C)(O)[C@H]1CC[C@@]2(O)C3=CC(=O)[C@@H]4C[C@@H](O)[C@@H](O)C[C@]4(C)C3CC[C@]12C (stereo partly drawn),inactive,inactive,,
CCc1c(CC(N)=O)c2cc(OCCCP(=O)(O)O)ccc2n1Cc1ccccc1,inactive,inactive,,
O=C(O)c1ccc(S(=O)(=O)N(Cc2ccc(OC(F)(F)F)cc2)c2ncc(C(F)(F)F)cc2Cl)cc1,20600 nM (active),23100 nM (active),,
CC1CCC2C(C(=O)O)=COC(O[C@@H]3O[C@H](CO)[C@@H](O)[C@H](O)[C@H]3O)C12 (stereo partly drawn),inactive,16100 nM (active),,
CC(C)n1cc(-c2ccc(Oc3ccccc3)cc2)c2c(N)ncnc21,92 nM (active),206 nM (active),,
C[C@H](N)C(=O)N[C@@H](Cc1ccc(O)cc1)C(=O)N1CCC[C@H]1C(=O)NCC(=O)N[C@@H](CCCCN)C(=O)N[C@@H](Cc1ccccc1)C(N)=O,,,94.9% [at 9.25 µM],89.8% [at 9.25 µM]
CC(=O)O[C@@H](C[C@@H]1C=C(C)C(=O)O1)[C@H](C)[C@H]1CCC2[C@@]3(C)CC[C@H](O[C@@H]4O[C@H](CO)[C@@H](O)[C@H](O)[C@H]4O[C@@H]4O[C@@H](C)[C@H](O)[C@@H](O)[C@H]4O)C(C)(C)C3CC[C@@]2(C)[C@@]12COC(=O)C2 (stereo partly drawn),,,81.6% [at 9.25 µM],89.9% [at 9.25 µM]
C[C@H](CCC(=O)O)[C@H]1CC[C@H]2[C@@H]3C[C@H](O)[C@@H]4C[C@H](O)CC[C@]4(C)[C@H]3CC[C@]12C,inactive,inactive,,
C=C1C(=O)OC2/C=C(\COC(C)=O)CC/C=C(\C=O)CC(OC(=O)C(C)CC)C12 (stereo not drawn),1590 nM (active),1120 nM (active),,
C[C@@H]1O[C@@H](O[C@H]2[C@H](O)[C@@H](C(=O)O)O[C@@H](O[C@H]3CC[C@@]4(C)C(CC[C@]5(C)C4CC=C4C6CC(C)(C)CC[C@]6(C(=O)O)CC[C@]45C)C3(C)C)[C@@H]2O[C@@H]2O[C@H](CO)[C@@H](O)[C@H](O)[C@H]2O)[C@H](O)[C@H](O)[C@H]1O (stereo partly drawn),,,72.6% [at 9.25 µM],81.7% [at 9.25 µM]
C[C@@H]1O[C@@H](O[C@H]2[C@@H]3C=CO[C@@H](O[C@@H]4O[C@H](CO)[C@@H](O)[C@H](O)[C@H]4O)[C@@H]3[C@@]3(CO)O[C@@H]23)[C@H](O)[C@H](OC(=O)/C=C/c2ccc(O)cc2)[C@H]1OC(=O)/C=C/c1ccc(O)cc1,inactive,inactive,,
COc1cc(C(=O)OC[C@@]2(O)CO[C@@H](O[C@H]3[C@H](Oc4ccc(O)cc4)O[C@H](CO)[C@@H](O)[C@@H]3O)[C@@H]2O)cc(OC)c1O,inactive,inactive,,
O=C(Nc1ccc2[nH]ncc2c1)C1CCC1,inactive,inactive,,
